Consider 27 compounds from PubChem BioAssay (NCATS).

Inconclusive results are not listed. Entries that show only a call come without a potency. The source made the active and inactive calls. Calls follow the shape of the dose curve; as a rule, active = well fitted inhibition curve with a large enough effect; inconclusive = small, poorly fitted or top-dose-only effect; inactive = flat fitted curve, though single readings scatter.
Potency is read from the fitted curve at half-maximal effect.

A short description of this assay: P-glycoprotein substrates identified in KB-8-5-11 adenocarcinoma cell line, qHTS therapeutic library screen (AID 1346987). Also: nearly all actives have a fitted effect of over 65% in size. As to conditions: KB-8-5-11 (P-gp overexpressing) viability, CellTiter-Glo, 72 h; series mostly up to 44.5 µM. The essentials: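 Human cervical adenocarcinoma KB-8-5-11 cells, selected in colchicine to over-express P-gp and assayed without it, were exposed for 72 h to titrated compounds. An ATP-based luminescent viability signal gave AC50.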
A general note: In qHTS, concentration-response curves come from the screen itself.
As to `CN1[C@@H]2CC[C@H]1CC(OC(=O)C1C=Nc3ccccc31)C2` (some centres not stated), the Potency result was “inactive”.

In the case of `CCN1C[C@]2(OC(=O)c3ccccc3NC(C)=O)CC[C@H](OC)[C@@]34[C@@H]2C[C@@H]([C@@H]13)[C@@]1(O)C[C@H](OC)[C@H]2C[C@@H]4[C@]1(O)[C@H]2OC`, the Potency result was “inactive”.

Turning to `C=CC(C)(C)c1[nH]c2cccc3c2c1C[C@@H]1[C@@H]3[C@@H](OC(C)=O)[C@H](C)CN1C`, the Potency entry was “inactive”.

Regarding `CN(C)CCc1c[nH]c2ccc(CN3CCN(C)S3(=O)=O)cc12`, the Potency entry was “inactive”.

As for `CC12CCC3C(CCC4(O)CC(O)CCC34C=O)C1(O)CCC2C1=CC(=O)OC1` (configuration not stated), the Potency is 0.651 µM (active).

For the compound `COC1C(O)C(C)OC(OC2C(CO)O[C@@H](O[C@@H]3CC4CCC5C(CC[C@]6(C)[C@@H](C7=CC(=O)OC7)CC[C@]56O)[C@@]4(C)[C@H](O)C3)C(O)C2O)C1O` (some centres not stated), the Potency is 0.544 µM (active).

Consider `OC1(c2ccc(Cl)cc2)c2ccccc2C2=NCCN21` (configuration not stated), for which the Potency result is “inactive”.

As to `CC(CCc1ccc(O)cc1)O[C@@H]1O[C@H](CO[C@H]2OC[C@](O)(CO)[C@H]2O)[C@@H](O)[C@H](O)[C@H]1O` (some centres not stated), the Potency result is “inactive”.

For `CC[C@H]1CN2CC[C@H]1C[C@H]2[C@H](O)c1ccnc2ccc(OC)cc12`, the Potency entry is “inactive”.

Turning to `COC1C(O)C(OC2CCC3(C=O)C(CCC4C3CCC3(C)C(C5=CC(=O)OC5)CCC43O)C2)OC(C)C1OC1OC(CO)C(O)C(O)C1O` (configuration not stated), the Potency is 0.432 µM (active).

Consider `C/C=C(\C)C(=O)OC1C(C)OC(OC2C(C)OC(OC3CCC4(C)C(=CCC5C4CCC4(C)C(C(C)OC6OC(COC7OC(CO)C(O)C(O)C7O)C(O)C(O)C6O)CCC54O)C3)CC2OC)C(O)C1OC` (configuration not stated), for which the activity change, negative = cytotoxicity was 7.92% [at 9.29 µM] (inactive).

With `C=CC(C)(O)CC/C=C(\C)C(=O)O[C@H]1[C@H](O)[C@@H](CO)O[C@@H](OC(=O)[C@]23CCC(C)(C)CC2C2=CCC4[C@@]5(C)CC[C@H](O[C@@H]6O[C@H](CO[C@@H]7OC[C@H](O)[C@H](O)[C@H]7O[C@@H]7OC[C@@H](O)[C@H](O)[C@H]7O)[C@@H](O)[C@H](O)[C@H]6O)C(C)(C)C5CC[C@@]4(C)[C@]2(C)CC3)[C@@H]1OC1OC(C)C(O[C@@H]2OC[C@@H](O)[C@H](O[C@@H]3OC[C@@H](O)[C@H](O)[C@H]3O)[C@H]2O)C(O)C1O` (some centres not stated), the activity change, negative = cytotoxicity is 3.69% [at 9.29 µM] (inactive).

Consider `Cc1cccc(NC(=O)N[C@@H]2N=C(c3ccccc3)c3ccccc3N(C)C2=O)c1`, for which the Potency result is “inactive”.

Regarding `N#CC(OC1OC(COC2OC(CO)C(O)C(O)C2O)C(O)C(O)C1O)c1ccccc1` (configuration not stated), the Potency result was “inactive”.

For the compound `CN1C(=O)c2ccccc2NC(=O)[C@]12O[C@@H]2c1ccccc1`, the Potency entry is “inactive”.

Turning to `CO[C@H]1[C@H](O)[C@H](O[C@H]2CC[C@]3(C)C4CC[C@]5(C)[C@H](C6=CC(=O)OC6)CC[C@]5(O)C4CC[C@@H]3C2)O[C@@H](C)[C@@H]1O` (some centres not stated), the Potency was 0.0563 µM (active).

As to `C/C=C(\C)C(=O)OC1CC2C(C)(C)OC(=O)CC(OC(C)=O)C2(C)C2CC(OC(=O)C(C)C)C3(C)C(c4ccoc4)CC4OC43C12C` (configuration not stated), the Potency result was “inactive”.

On to `CCC(C)(OC(C)=O)C(=O)O[C@H]1[C@H](OC(C)=O)C[C@@H]2[C@@](C)([C@@H]3C[C@H]4C=CO[C@H]4O3)[C@H](C)C[C@H](OC(C)=O)[C@@]2(COC(C)=O)[C@@]12CO2` (some centres not stated), for which the Potency result is “inactive”.

In the case of `C[C@@](O)(COc1ccc(C#N)cc1)C(=O)Nc1ccc(C#N)c(C(F)(F)F)c1`, the Potency entry is “inactive”.

For the compound `COC(=O)C1(C)CCC(=O)C2(C)c3c(O)cc(C(C)C)cc3C(O)C(OC(C)=O)C12` (configuration not stated), the Potency result is “inactive”.

Regarding `O=C(N1CCOCC1)N1CCN(c2ccc(Cl)cc2)CC1`, the Potency result was “inactive”.

`C[C@H]1O[C@@H](O[C@H]2C[C@@H](O)[C@]3(CO)C4C(CC[C@]3(O)C2)[C@@]2(O)CC[C@H](C3=CC(=O)OC3)[C@@]2(C)C[C@H]4O)[C@@H](O)[C@@H](O)[C@H]1O` (some centres not stated): the Potency is 0.432 µM (active).

On to `CC(=O)OC1CC(O)C(C)(C)C2CC(OC(C)=O)C3(C)C(CCC4(C)C(c5ccoc5)C(=O)C5OC543)C12C` (configuration not stated), for which the Potency entry was “inactive”.

`C[C@@]12C[C@@H](c3ccoc3)OC(=O)C1CC[C@]1(C)[C@H]2[C@H]2C=C[C@]1(O)C(=O)O2` (some centres not stated): the Potency result was “inactive”.

Turning to `Clc1ccc(N2C[C@H]3CC[C@@H](C2)N3)nn1`, the Potency entry is “inactive”.

Regarding `N#C[C@@H](O[C@@H]1O[C@H](CO[C@@H]2O[C@H](CO)[C@@H](O)[C@H](O)[C@H]2O)[C@@H](O)[C@H](O)[C@H]1O)c1ccccc1`, the Potency entry is “inactive”.

For the compound `CC(=O)O[C@H]1C[C@@H](OC(C)=O)C(C)(C)C2C[C@@H](O)[C@]3(C)C(CC[C@@]4(C)[C@H](C5=CC(=O)OC5O)C[C@H]5O[C@]543)[C@]21C` (some centres not stated), the Potency result is “inactive”.
